Bioassay records from PubChem BioAssay.
Artemis inh = blocks endonuclease activity of human Artemis | Q96SD1 | recombinant Artemis, quenched FAM hairpin cleavage fluorescence | inhibition, % at 10 µM | 30,000 tested, 0.78% active | AID 686954;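 active means at 10 µM dose, at least 30% inhibition, measured as corrected fluorescence normalized to stimulator and neutral control wells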
Numbers without * were called inactive. Only a selection was taken, and hits are over-represented in it overall.

SMILES	Artemis inh
Cc1ccc(/C=N\Nc2nc3ccc(Cl)cc3[nH]2)o1	-4.4
CSc1nc(N(CCO)CCO)c2sc3nc(-c4ccco4)c4c(c3c2n1)CCC4	46.1*
COc1cc(C)ccc1OCCCOc1ccccc1Br	-6.1
CC(=O)N/C(=C/c1ccc2c(c1)OCO2)C(=O)NCCCO	-12.7
Nc1ccc2oc(=O)c3ccccc3c2c1	2.7
O=C(N1CCCCCC1)N1CCN(C(=O)N2CCOCC2)CC1	-8.6
CC1(C)CC(=O)C2=C(C1)Oc1nc3ccccc3cc1C2C(C#N)C#N (stereo not drawn)	-4.0
